Binding signal data for 46 sequences are collected here from publication PMC7819943, “Rice protein-binding microarrays: a tool to detect cis-acting elements near promoter regions in rice”.

Whole data set: some 35,000 sequences, median “fluorescence intensity (a.u.)” near 10,000, cut for the highest 2% near 52,000. What follows is part of a selection rich in the highest values, with near analogues and random picks from the rest.

For the assay, the target named is T1, OsWOX13 (Oryza sativa, UniProt Q5QMM3 1-267).
T1 sequence: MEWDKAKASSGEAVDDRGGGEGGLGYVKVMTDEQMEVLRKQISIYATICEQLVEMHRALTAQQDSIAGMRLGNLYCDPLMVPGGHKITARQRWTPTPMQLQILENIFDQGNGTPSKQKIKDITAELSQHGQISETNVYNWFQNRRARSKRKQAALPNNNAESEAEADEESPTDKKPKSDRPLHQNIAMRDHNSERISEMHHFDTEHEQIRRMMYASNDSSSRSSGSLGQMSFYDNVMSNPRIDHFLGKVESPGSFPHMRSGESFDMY
In words: protein-binding microarray (RPBM); PBS, 2% BSA, 51.3 ng/ul salmon testes DNA, 50 uM zinc acetate, 200 nM TF, 25 C, 1 h; high values mean tight binding. The following applies: protein: recombinant; tags: N-terminal polyhistidine and DsRed monomer fusion (pET32a); label: CyDye5-dUTP incorporated in the synthesized complementary strand; 3' TTTTT single-stranded linker to array surface; dsDNA, one strand shown. In outline: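 A custom Agilent array was converted to double-stranded form by primer extension with Cy5-dUTP and blocked with 2% BSA. Protein at 200 nM in PBS with 2% BSA, salmon testes DNA and 50 µM zinc acetate was applied for 1 h at 25 °C, followed by washing. The proteins were polyhistidine–DsRed N-terminal fusions of transcription factors, expressed in E. coli BL21-CodonPlus and Ni–NTA-purified. The binding signal is per-feature fluorescence intensity (arbitrary units) from an Axon 4000B scanner.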
Turning to “ATGATTGCCGTATGATATGTGATACGAAAGAGTTGGGGATCGGAGTCACCTAGTGCAG”, the binding signal is 32700 fluorescence intensity (a.u.).

With “TGAAATGTAATTGTGATTTTATCTTGAAATGATCCGATGGCGGAGTCACCTAGTGCAG”, the binding signal was 31400 fluorescence intensity (a.u.).

On to “ATAGTGATAGGTCTGTCAATGCAGTGAGGTCCTGAAAACCCGGAGTCACCTAGTGCAG”, for which the binding signal was 8210 fluorescence intensity (a.u.).

For “TATTAATTGAGTGAGATTTGGGGTATTCAGTCGACTGGCACGGAGTCACCTAGTGCAG”, the binding signal is 54900 fluorescence intensity (a.u.). The value for “TTATTTGACACAATGCGATTGAATTGGGGTGCAGGAGTATCGGAGTCACCTAGTGCAG” was 6780 fluorescence intensity (a.u.); that for “AGACTTAATTGTAACTGTGTACTACTACGAGCTTAATCAGCGGAGTCACCTAGTGCAG” was 28400 fluorescence intensity (a.u.). As for “GGTCCTAATTGACAAATCCACAGAAGTAGTACTCCAGGAGCGGAGTCACCTAGTGCAG”, the figure is 53000 fluorescence intensity (a.u.); as for “TGTGATTGAGGGAGTTAATTAGGACAAGTTAATAAGTGGCCGGAGTCACCTAGTGCAG”, 64500 fluorescence intensity (a.u.). For the sequence “CAAAAGAACAATTATTGATCAACTAATGTACACGTCCCAGCGGAGTCACCTAGTGCAG”, the binding signal was 13900 fluorescence intensity (a.u.). “AAATGATTTGATCTAAATTGATAAGTTACTGAGGAGTGCGCGGAGTCACCTAGTGCAG”: the binding signal was 64800 fluorescence intensity (a.u.). The value for “GTGATTGATTCGATTGATTGCCGCATCCACAGTTCTTTTCCGGAGTCACCTAGTGCAG” was 54700 fluorescence intensity (a.u.); that for “CGTAGAAGGGATTGGGTGAAATTACATGGGCATATAGGGACGGAGTCACCTAGTGCAG” was 4240 fluorescence intensity (a.u.).

Take “ATTTAAATGAGATGATTGATGGGGCAATTAGTACTCTAGACGGAGTCACCTAGTGCAG”: the binding signal was 38600 fluorescence intensity (a.u.).

As for “TCAAAATCAGTTTGAGTAAATTTTATTTTGGTTCAACTTTCGGAGTCACCTAGTGCAG”, the binding signal is 6800 fluorescence intensity (a.u.).

On to “CACCAATCAGGGTTCCAAGTAGAAGAGGTGGGCAGAGAGCCGGAGTCACCTAGTGCAG”, for which the binding signal is 6870 fluorescence intensity (a.u.). As for “ATTTATGTAATTATCATTTATTTTATTGTAAATTTATTTACGGAGTCACCTAGTGCAG”, the figure is 16300 fluorescence intensity (a.u.); as for “AACTTATAAATTGATTTATAAGTCTAAATAAAGAGGCACCCGGAGTCACCTAGTGCAG”, 55800 fluorescence intensity (a.u.); as for “ACCCTAATTCTCCTAATCTCTTAGGAAATATGGAAGAAGCCGGAGTCACCTAGTGCAG”, 3170 fluorescence intensity (a.u.). Regarding “AGGCACTAAAATAATCTAATTGATTAACTAATCGGTCACCCGGAGTCACCTAGTGCAG”, the binding signal was 25300 fluorescence intensity (a.u.). Consider “GTCATGTGATTGATGATTCAGCATCCCTTGAGGCTCAGTGCGGAGTCACCTAGTGCAG”, for which the binding signal was 53600 fluorescence intensity (a.u.). Turning to “AATTTCTTGTTCAATCATTTCATATATATATACATGTAGGCGGAGTCACCTAGTGCAG”, the binding signal was 6120 fluorescence intensity (a.u.). The value for “GATTCAATGATGGATTTAATAAAACTAATTTGGTATTGCTCGGAGTCACCTAGTGCAG” was 18700 fluorescence intensity (a.u.). Turning to “ATCAATTTTAAAATTAAATTTTAATTTTAAATTTTGAATTCGGAGTCACCTAGTGCAG”, the binding signal is 26900 fluorescence intensity (a.u.). As for “ATCGTAATAGAATATGTCACATTCGGTTTTGGCTCAAGTTCGGAGTCACCTAGTGCAG”, the figure is 5710 fluorescence intensity (a.u.); as for “TCTCATTGACAAGCCAACAAACGCACAGTGTGACAAGCTCCGGAGTCACCTAGTGCAG”, 3600 fluorescence intensity (a.u.). For “CCAAATTTAATTTTACCTATTTTAAATGTGGCGATATATCCGGAGTCACCTAGTGCAG”, the binding signal was 17900 fluorescence intensity (a.u.). The value for “ATTGATTTGATGAAACTAATTTAATATTATAAATATTATTCGGAGTCACCTAGTGCAG” was 26000 fluorescence intensity (a.u.); that for “GCTAATTTATACAATAGTTGCTTACTATAGAATTAATGCACGGAGTCACCTAGTGCAG” was 27200 fluorescence intensity (a.u.). Consider “TTGATAATTGGGCACCTATGCCCGACACATAAAACACACTCGGAGTCACCTAGTGCAG”, for which the binding signal is 22200 fluorescence intensity (a.u.). With “AGCCTAATTAATTCGTCATTAGCATATGTGGGTTATTATACGGAGTCACCTAGTGCAG”, the binding signal is 27800 fluorescence intensity (a.u.). The value for “ATTAATTAATTAGTGATCATACATAATTGAGGTGATTTATCGGAGTCACCTAGTGCAG” was 65000 fluorescence intensity (a.u.); that for “TCTAAATTTAACTTGCATCACATTAGTTCTGGAAAGAGCACGGAGTCACCTAGTGCAG” was 12200 fluorescence intensity (a.u.); that for “CCTAATTAGTCCATGATTAGTCATAAGTACTACAATAACCCGGAGTCACCTAGTGCAG” was 33900 fluorescence intensity (a.u.).

Take “ATCCCTAATACGATTTACATGATTAGAGGAGAGACAATTTCGGAGTCACCTAGTGCAG”: the binding signal is 4470 fluorescence intensity (a.u.). For the sequence “CATGATAGATCAGGCAGAGAGCAGATCAGAGCAAGCATGTCGGAGTCACCTAGTGCAG”, the binding signal is 11800 fluorescence intensity (a.u.). As for “TTTTAGATTGGGTTATTTATAAGGCTAAGTTTTAATTTAACGGAGTCACCTAGTGCAG”, the figure is 4150 fluorescence intensity (a.u.); as for “CTATGTCTGTGTTTGATGATTGCAAGCTGATGTGGGATGGCGGAGTCACCTAGTGCAG”, 9180 fluorescence intensity (a.u.).

On to “TTGCTAAATTGTTGTCTTGGTTGATATTTTAGATTTCTTGCGGAGTCACCTAGTGCAG”, for which the binding signal is 10000 fluorescence intensity (a.u.). As for “TACATGATGGGAAAATAGACTTTTGCAGCAGAGATTGAATCGGAGTCACCTAGTGCAG”, the figure is 10200 fluorescence intensity (a.u.). As for “TATGATTATCACAAGTAATATATAAATTATTAGTCAAGTTCGGAGTCACCTAGTGCAG”, the binding signal was 33600 fluorescence intensity (a.u.). As to “AAACCTATGACAATCAACCTTTTGACTGTCATACTAGCTCCGGAGTCACCTAGTGCAG”, the binding signal was 9360 fluorescence intensity (a.u.). As for “CTGATTAACTCTTCAATCAAATCCCTAACTTGAGTGCATGCGGAGTCACCTAGTGCAG”, the figure is 57200 fluorescence intensity (a.u.). With “GCACTGATTGAATTGAACTGTATAGAACAAAATGAAATTTCGGAGTCACCTAGTGCAG”, the binding signal was 19600 fluorescence intensity (a.u.). With “ATTGATTTAATGAAAATAATTTAATATTATAAATATTACTCGGAGTCACCTAGTGCAG”, the binding signal is 35700 fluorescence intensity (a.u.). As for “CTAATTTAAATTTGTCTCTTTTCTACCCTCAACCATCATTCGGAGTCACCTAGTGCAG”, the figure is 27200 fluorescence intensity (a.u.); as for “CTGATTGATTTAGCGGCTCAACATATATACCAAGGCGGCGCGGAGTCACCTAGTGCAG”, 61100 fluorescence intensity (a.u.).
